Rows were chosen to be rich in hits. Some 4.3% of all compounds tested hit in one or more screens of this group.
FAS TE block = FAS thioesterase domain inhibitors, primary screen, biochemical, fluorescence intensity, uHTS. inhibition, % at 15 µM. 360,000 tested, 0.67% active. AID 602261, 2012. Fatty acid synthase (Homo sapiens), P49327. recombinant FAS-TE, OMFH fluorogenic substrate, fluorescence endpoint;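 active means compounds whose normalised, plate-corrected inhibition of enzyme fluorescence in the single-dose primary screen is 50% or more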;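 further: 0% = DMSO with enzyme and 100% = substrate without enzyme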
rCAG RNA binder = binders of r(CAG) RNA repeats, primary screen, biochemical, fluorescence; r(CAG) RNA repeat, TO-PRO-1 dye displacement fluorescence; inhibition, % at 3 µM; 370,000 tested, 1.3% active; AID 651821, 2012;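 active means inhibition above the plate cutoff, the mean of all test compounds on that plate plus 3 SD, cut at about 35% in these data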;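 further: 0% = DMSO alone and 100% = 100 µM mitoxantrone as full dye displacement; higher means more dye released from RNA so lower well fluorescence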
NR3A LBD binder = binders of NR3A ligand-binding domain, primary screen, biophysical, differential scanning fluorimetry, uHTS | Glutamate receptor ionotropic, NMDA 3A (GRIN3A) ligand-binding domain | NR3A LBD differential scanning fluorimetry, Tm shift; 0% = protein alone, 100% = glycine-bound protein | Tm shift relative to glycine control, % at 25 µM | 340,000 tested, 2.5% active | AID 1259313, 2017;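 active means melting temperature shift of at least 10% of the positive control shift, at one fixed dose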
NadD inh = inhibitors of S. aureus NadD, primary screen, biochemical, colorimetric, uHTS. Nicotinate-nucleotide adenylyltransferase NadD (Staphylococcus aureus N315). purified NadD enzyme, colorimetric absorbance read-out. inhibition, % at 20 µM. 360,000 tested, 0.78% active. AID 602399, 2012; in the data active means inhibition above about 26%
rCAG binder conf = small molecules binding CAG repeat RNA – biochemical, fluorescence, confirmation; shares compounds with rCAG RNA binder; r(CAG) RNA repeat, TO-PRO-1 dye displacement fluorescence; inhibition, % at 3 µM; 4,300 tested, 70% active; AID 652065, 2013;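 active means inhibition above a per-plate cutoff, the mean inhibition of sample wells plus 3 SD, cut at about 35% in these data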;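 further: loss of TO-PRO-1 fluorescence as compound displaces dye from 1x1 AA loop RNA; 0% = DMSO only wells and 100% = 100 µM mitoxantrone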
dCAG dye counter = displacement of TO-PRO-1 from CAG DNA duplex, counter-screen for rCAG RNA repeat binder project, biochemical, fluorescence, TO-PRO-1 dye, d(CAG) DNA oligo; shares compounds with rCAG RNA binder; d(CAG) DNA oligo TO-PRO-1 dye displacement; inhibition, % at 3 µM; 4,300 tested, 94% active;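 active means inhibition above its plate's cutoff, the mean test-well inhibition plus 3 SD, cut at about 4.8% in these data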;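 further: 0% = DNA dye mix with DMSO and 100% = 100 µM mitoxantrone; hits displace the dye from DNA and so lower well fluorescence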
* hit, by the source's call; . = not tested or not shown.

SMILES	FAS TE block	rCAG RNA binder	NR3A LBD binder	NadD inh	rCAG binder conf	dCAG dye counter
Cc1c(C)c2ccc(OC(C)C(=O)N[C@@H](Cc3c[nH]c4ccccc34)C(=O)O)c(C)c2oc1=O (some centres not stated)	1	34	-5	2	.	.
CC1CCN(S(=O)(=O)c2ccc(NC(=O)CN3CCCC3)cc2)CC1	-5	-1	-2	-5	.	.
Cc1ccc(OCC(=O)NCCC2=CCCCC2)cc1	-1	-10	1	-4	.	.
COC(=O)N1CCCC1c1cccc2[nH]cc(C)c12 (configuration not stated)	.	2	.	.	.	.
CN(C(=O)c1ccccc1OCC(=O)Nc1ccc(Br)cc1)c1ccccc1	.	1	.	.	.	.
CN=c1scc(-c2cccs2)n1/N=C/c1ccc(O)c(O)c1O	15	61*	2	20	54*	25*
CCn1c(SCC(=O)Nc2ccc(S(=O)(=O)Nc3cc(C)nc(C)n3)cc2)nc2sc(C)c(C)c2c1=O	.	53*	.	.	34	11*
CCOc1ccc(C(=O)Nc2nnc(S(=O)(=O)N(C)Cc3ccco3)s2)cc1	-5	36*	3	18	37*	11*
Cc1noc(NS(=O)(=O)c2ccc(NC(=O)c3cccc(S(=O)(=O)N(C)c4ccccc4)c3)cc2)c1C	-3	73*	0	7	81*	37*
O=C(N[C@@H](Cc1cccnc1)C(=O)N1CCC[C@H]1C(=O)NCCc1ccccc1Cl)c1ccco1	.	2	.	.	.	.
COc1cc(C(=O)Nc2scc(-c3ccc(C)cc3)c2C(=O)O)cc(OC)c1OC	1	50*	-1	5	76*	39*
O=C(Cc1csc(NC(=O)Nc2ccc(Cl)cc2)n1)NCc1ccccn1	3	30	2	-3	.	.
COc1ccc(C(=O)OCCN(C)C2CN(Cc3cn(Cc4ccccc4Cl)nn3)S(=O)(=O)C2)cc1OC (configuration not stated)	.	2	.	.	.	.
CC(C)(C)c1ccc(C(=O)NC(=S)Nc2sc3c(c2C#N)CCC3)cc1	-1	9	10	21	.	.
Cc1ccc(OCC(=O)N/N=C\c2ccc(-c3cccc(C(=O)O)c3)o2)c(C)c1	0	46*	12*	6	42*	11*
Cc1ccc(S(=O)(=O)CCSc2cccc(C(=O)Nc3ccccc3C(=O)O)c2)cc1	3	80*	0	1	83*	52*
Nc1c2c(nc3ccc(Br)cc13)N(Cc1ccccc1)CC2	5	4	0	10	.	.
COc1ccc([C@H]2C(C(=O)O)=C[C@@H](CC3CCCC3)N2S(=O)(=O)c2ccc(C)cc2)cc1OC	1	56*	3	15	52*	17*
Cc1ccc(S(=O)(=O)N2[C@@H](c3ccc4c(c3)OCO4)C(C(=O)O)=C[C@H]2CC2CCCC2)cc1	3	67*	1	4	61*	25*
CCOC(=O)Cc1csc(N/N=C/c2ccc(Cl)cc2)n1	2	4	-11	-2	.	.
C#CCOCCOCCOCCNc1nc(N2CCOCC2)nc(N2CCN(C(=O)CCCCCCCCCCNC(=O)[C@H](CO)n3cc(CCCSC)nn3)CC2)n1	-2	-3	2	1	.	.
O=C(NCc1n[nH]c(=S)n1-c1ccc(Cl)c(Cl)c1)c1ccco1	-6	4	0	-2	.	.
COc1cc(/C=C2/SC(=S)N(Cc3ccccc3)C2=O)ccc1OCC(=O)O	15	72*	8	22	86*	55*
Cc1c(COc2ccc3ccccc3c2)nnn1CC(=O)NS(=O)(=O)c1ccccc1C(F)(F)F	0	70*	.	1	64*	26*
COc1ccc(Cl)cc1NC(=S)NNC(=O)C1(C)CC1(Cl)Cl (configuration not stated)	1	43*	3	5	25	5.5*
SMILES	FAS TE block	rCAG RNA binder	NR3A LBD binder	NadD inh	rCAG binder conf	dCAG dye counter
C[C@H](CO)N1C[C@H](C)[C@@H](CN(C)C(=O)c2ccc(N3CCN(C)CC3)cc2)OCc2cn(nn2)CCCC1=O	.	0	.	.	.	.
COc1ccc(CN2C3=N[C@H](c4ccccc4)CC(=O)N3/C(=C\c3ccccc3)C2c2ccco2)c(OC)c1 (some centres not stated)	.	8	.	.	.	.
Nc1c(C(=O)O)sc2nc(-c3ccccc3)cc(-c3ccc(Cl)cc3)c12	18	76*	-16	5	71*	37*
O=C(Nc1sc2c(c1C(=O)O)CCC2)c1cccc(Cl)c1	-2	74*	-13	-4	53*	15*
O=C(CSc1nc2ncc(Cl)cc2[nH]1)c1c[nH]c2ccccc12	-16	19	6	4	.	.
Cc1c(OCc2nn[nH]n2)ccc2c3c(c(=O)oc12)CCC(C)C3 (configuration not stated)	14	42*	-4	5	23	4.7*
C=CCNC(=O)CN(C(=O)Cc1ccc(Cl)cc1)c1cccc(Br)c1	.	2	.	.	.	.
Cc1csc(NC(=O)Nc2ccc(Cl)cc2)n1	0	38*	21*	4	7	9.5*
Cc1cccc(/N=C/c2c(C)[nH]n(-c3ccccc3)c2=O)n1	4	1	0	-2	.	.
Cc1cccc(NC(=O)CNC(=O)[C@@H](Cc2ccccc2)NC(=O)[C@H]2O[C@@H](n3ccc(=O)[nH]c3=O)[C@H](O)[C@@H]2O)c1C	.	3	.	.	.	.
c1ccc(-n2c(SCc3cccc4ccccc34)nnc2-c2ccncc2)cc1	.	2	.	.	.	.
Cc1sc(NC(=O)C2CCCCC2C(=O)O)c(C(N)=O)c1-c1ccc(C(C)C)cc1 (configuration not stated)	-1	37*	-2	11	54*	16*
CCN(CC)C(=O)c1ncn2c1C(=O)N[C@H](C)C2	.	-2	.	.	.	.
C/C=C/c1ccc([C@@H]2[C@H](CO)N(S(C)(=O)=O)[C@H]2CN(C)C(=O)CC)cc1	.	5	.	.	.	.
COc1cc(-c2cc(-c3ccccc3)nc(SCC(=O)O)c2C#N)cc(OC)c1OC	-1	41*	-2	1	50*	17*
Cc1ccc(S(=O)(=O)N2[C@@H](c3ccccc3)C(C(=O)O)=CC[C@H]2c2ccc(Cl)c(Cl)c2)cc1	14	61*	-17	7	81*	48*
CCN(CC)c1ccc(/C=N/NC(=O)c2c[nH]c3ccccc23)cc1	4	5	9	7	.	.
O=C(CSc1nnc(-c2ccccc2F)n1C1CCCCC1)Nc1cc(C(=O)O)ccc1Cl	-2	38*	3	3	34	6.9*

Screens as filed in PubChem BioAssay.
